Screens (PubChem)
Giardia killer: Giardia lamblia killing | Giardia lamblia trophozoite viability | activity change, % at 7.66 µM, hits read low | 0.15% of 340,000 active | AID 540267; in the data active means activity change below about -80%; inconclusive means between about -30% and that limit;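 further: parasites exposed to compound for two days anaerobically before the ATP read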
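Luminescent ATP signal served as the viability read-out, measured 15-30 min after adding ATP detection reagent to trophozoites that had been incubated with compounds for 48 hrs at 37 deg C anaerobically at 100 cells/well.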
Sfp PPTase inh: Sfp phosphopantetheinyl transferase inhibition. 3.5% of 310,000 active. Biochemical Sfp PPTase activity, qHTS. Potency, µM, for the others: largest response in the series, negative = inhibition, usual class: inhibitors. Q9F4F7;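 further: the enzyme is Sfp with the accession as filed and its product quenches rhodamine fluorescence; potency means the concentration at half of the fitted maximal effect; 0% = enzyme reaction without inhibitor and -100% = no enzyme wells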
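After 15 min at room temperature with compound, 15 nM Sfp received 5 uM rhodamine-CoA plus 12.5 uM BHQ-2-ybbR (50 mM Hepes pH 7.6, 10 mM MgCl2). Rate came from the fluorescence difference over 30 min, ex 525/em 598 nm.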
ELG1 repair inh: ELG1-dependent DNA repair inhibition; 2.3% of 330,000 active; HEK293T ELG1-luciferase reporter, luminescence, 16 h; DNA damage induced by 5-fluorouridine; Potency, µM (highest dose often 46.1 µM), without a hit: top-dose activity change, negative = inhibition, usual class: inhibitors; further: potency means the concentration at half of the fitted maximal effect; nearly all actives have a fitted effect of over 55% in size
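Luminescence from the luciferase reporter, measured 30 min after ONE-Glo reagent at room temperature, was the read-out. Beforehand, 2,000 cells per well were exposed for 16 hr at 37 °C to 5-fluorouridine together with compound or vehicle.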
FBPA coupling cs: counter-screen for Giardia aldolase inhibitors: coupling enzyme system; 0.67% of 290,000 active; activity change, negative = inhibition, % at 58.2 µM, hits read low; coupling enzyme system counterscreen, AmpLite Red fluorescence; in the data active means activity change below about -30%
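Final compound at 57.5 uM, incubated 10 min at RT with coupling enzyme reagent (glyceraldehyde-3-phosphate), then 20 min with substrate and AmpLite Red detection. Fluorescence read at 525/598 nm; tests interference with the coupling assay, not aldolase inhibition.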
An asterisk follows results filed as active; ? = inconclusive; . = not tested or not shown; ! = not active in a repeat. Shown are actives, neighbours in structure and some others; about 5.5% of the full set was active somewhere. Unless noted, the call rests on the fitted dose curve; in most records, active means well fitted curve in the direction sought with a large enough effect; inconclusive means small, poorly fitted or top-dose-only effect, or another doubt; inactive means no such curve, though single readings can be large; an effect the other way counts as inactive or inconclusive. Unless noted, on the % scale 0 is the no-effect control and ±100 the full control effect.

SMILES	Giardia killer	Sfp PPTase inh	ELG1 repair inh	FBPA coupling cs
Nc1c(N2CCN(c3ccccc3)CC2)c2ccccc2oc1=O	-5	-2%	18µM*	4
S=C(NCc1cccnc1)Nc1ccc(Oc2ccc(Cl)cc2)cc1	11	18%	10µM*	0
COC(=O)c1ccc(/C=C/C(=O)OCC(=O)NCc2cccs2)cc1	-1	.	?	.
COc1ccc(-c2cc(N)n(S(=O)(=O)c3c(F)c(F)c(F)c(F)c3F)n2)cc1OC	11	0%	23µM*	8
O=C(NC1CCCCC1)NC1CC2CCC(C1)N2C(=S)NCc1ccco1 (configuration not stated)	3	45µM*	0%	5
COC(=O)c1cnn(-c2ccccc2)c1/C=N/NC(=S)Nc1ccccc1	20	32%	21µM*	1
O=C(O)Cn1nnc(COc2ccccc2)n1	-6	13%	-3%	1
COc1ccc(-c2cc(C(=O)N3CCN(c4ccccn4)CC3)c3ccccc3n2)cc1	?	-3%	?	1
Cc1ccc(CN2CCC(CNC(=O)C3CCCN(c4ncnc5c4nc4n5CCCCC4)C3)CC2)cc1 (configuration not stated)	-1	7%	-17%	3
Cc1ccc2nsnc2c1NC(=S)NC(=O)c1ccco1	-9	50µM*	9%	-45*
COC(=O)/C=C1\SC(=NC(=O)c2ccc(C)cc2)NC1=O	-1	35µM*	0%	5
CS(=O)(=O)Nc1c(O)ccc2c1CCC[C@H]2C1=NCCN1	.	2%	.	1
C=CCN1C(=O)/C(=N/n2cnnc2)c2ccccc21	-1	-1%	?	-1
CC(=O)O[C@@H]1C(CO[Si](C)(C)C(C)(C)C)=C(Br)C(=O)[C@@H]2O[C@]12C	.	50µM*	.	0
O=C(/C=C/c1ccccc1Cl)NCc1ccccc1	13	1%	?	1
CC1=C(C)CC(C(=O)NCCc2ccc(F)cc2)C(C(=O)O)C1 (configuration not stated)	-12	27%	-2%	0
COc1ccc(C2CC(O)(c3ccccc3)Oc3cc(OC)c(OC)c(OC)c32)cc1 (configuration not stated)	-9	11%	-17%	-39*!
CCOc1ccc(NS(=O)(=O)c2ccc(C(=O)N(C)Cc3cccc(OC)c3OC)cc2)cc1	1	5%	16µM*	.
CCc1ccc(CNc2ccc3c(c2)ncn3CC)cc1	0	-2%	?	-1
COc1ccc2[nH]c(C(=O)NCCCN3CCCC3=O)c(C)c2c1	-5	4%	?	.
CCOc1cc(CNCc2ccncc2)cc(Br)c1OCc1ccc(F)cc1	15	?	-17%	2
COc1cccc(S(=O)(=O)N2CCN(c3ccccc3F)CC2)c1	-2	3%	-2%	-2
CCOC(=O)c1ccc(C(=O)NNC(=O)C2C3C=CC(C3)C2C(=O)O)cc1 (configuration not stated)	-12	50µM*	11%	.
C/C(=N/NC(=O)c1ccc(C)s1)c1cccc(NC(=O)COc2ccc(Cl)cc2C)c1	-1	23%	1%	1
CN1N/C(=C\c2ccccc2)N=C2C(=O)N(C)C(=O)N=C21	-105*	.	.	.
SMILES	Giardia killer	Sfp PPTase inh	ELG1 repair inh	FBPA coupling cs
C=CCN1CN(S(=O)(=O)c2cccc(Cl)c2)c2nc3ccccc3nc21	18	0%	0%	-9
CC(=O)c1c(N2CCN(CCO)CC2)nc(=S)n(-c2ccccc2)c1C	-1	29%	12%	2
COc1ccsc1C(=O)N1CCN(Cc2ccc3c(c2)OCO3)CC1	13	18%	?	0
Cn1cccc1C(=O)N1CCC[C@@]2(CCN(Cc3cc(C(F)(F)F)cc(C(F)(F)F)c3)C2)C1	.	46%	.	0
Cc1cc(N/N=C/c2ccc(O)cc2O)nc(-c2ccccc2O)n1	?	6%	10µM*	0
CCOc1ccc(NC(=O)CCCN2C(=O)C(c3ccccc3)Oc3cccnc32)cc1 (configuration not stated)	44	0%	-9%	3
CCCn1nc(C(=O)Nc2ccc3nc(N4CCOCC4)sc3c2)ccc1=O	39	.	16µM*	.
COCCOC(=O)c1c(NC(=O)CN2CCCc3ccccc32)sc(C(N)=O)c1C	-7	5%	7.3µM*	-1
O=C(Nc1ccc(S(=O)(=O)N2CCCCC2)cc1)c1ccncc1	20	8%	?	2
Nc1ccc2c(c1)OCCOCCOCCOCCOCCO2	11	-8%	19%	-49*
CC(=O)Nc1cccc(NC(=S)Nc2ccc(F)cc2F)c1	7	40µM*	15%	-27
Cn1c(SCC(=O)N2CCN(c3ccccc3)CC2)nnc1-c1c[nH]c2ccccc12	17	-6%	10µM*	2
COCCn1c(=O)c(CCc2ccccc2)nc2cnc(OCc3ccccc3)nc21	.	7%	.	2
COc1cccc(OC)c1C(=O)OCC(=O)Nc1ccc(OC(F)(F)F)cc1	-8	10%	21µM*	-3
CCOC(=O)c1cc(NC(=O)c2ccoc2C)cc(C(=O)OCC)c1	-2	17%	9.2µM*	0
c1ccc(CCNc2nc(-c3cccnc3)cs2)cc1	-6	-24%	?	-2
O=C(OCC(=O)N1CCCCCC1)c1ccc(F)cc1F	25	.	?	.
O=C(c1ccccc1)c1ccc2nc(N3CCN(C(=O)c4ccco4)CC3)c3nncn3c2c1	-11	?	21µM*	-1
OC(COc1ccc(Cl)cc1)CN1CCN(c2cccc(Cl)c2)CC1 (configuration not stated)	-9	-15%	-5%	-1
O=C(O)c1ccc(N=Cc2c(O)ccc3ccccc23)cc1	6	0%	1%	-36*
COc1cc(CN2CCC(n3nccc3NC(=O)c3ccccc3OC)CC2)ccc1F	8	4%	?	-3
CSc1ncc(C(=O)Nc2cccnc2)c(C(F)(F)F)n1	-15	4%	-11%	-2
O=C(Nc1ncc([N+](=O)[O-])s1)c1ccccc1Br	-93*	11%	-1%	-3
CCC(=O)Nc1ccccc1-c1nnn(CC(=O)N2c3ccccc3CC2C)n1 (configuration not stated)	0	8%	-21%	3
COc1ccc(-c2cc(C(F)(F)F)nc(-n3cc(Br)cn3)n2)cc1	-9	22µM*	?	1
Cc1ccc(C)c(C(=O)N(Cc2nc(-c3ccc(Cl)cc3)no2)C(C)C)c1	2	?	21µM*	-1
CCc1ccc2c(c1)/C(=C/C(=O)c1cccs1)C(=O)N2	3	45µM*	27%	-7
CN1C(=O)CC(=O)N(C)c2cc(S(=O)(=O)N(C)Cc3ccccc3)ccc21	-24	89µM*	18%	.
COc1ccc(CN(Cc2ccccc2)C(=O)c2cccc(C#N)c2)cc1COc1ccc(NC(C)=O)cc1	-23	.	.	.
